The nature of assay [1]: qHTS profiling for inhibitors of Plasmodium falciparum proliferation (AID 504749). Also: potency is read from the fitted curve at half-maximal effect.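 As to activity, negative = inhibition: 0% = DMSO vehicle and full inhibition = artemisinin control.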 As to all read-outs here: nearly all actives have a fitted effect of over 60% in size. To be noted: P. falciparum in erythrocytes, SYBR Green DNA, 72 h; for activity, negative = inhibition: at 28.7 µM (top of the series). A digest of the protocol: (§1)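 Parasite proliferation within erythrocytes, 72 h exposure. Endpoint: SYBR Green I fluorescence after overnight lysis at room temperature. Controls: 0.29 uM artemisinin, DMSO.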

A further assay has as its system 3D7. Described as above. To be noted: P. falciparum in erythrocytes, SYBR Green DNA, 72 h; series mostly up to 28.7 µM. A digest of the protocol: as §1
The next assay relates to 7G8. The description is as above. To be noted: P. falciparum in erythrocytes, SYBR Green DNA, 72 h; series mostly up to 28.7 µM. The gist of the method:
as §1

In a further assay the test system is AA1029. The description is as above. To be noted: P. falciparum in erythrocytes, SYBR Green DNA, 72 h; series mostly up to 28.7 µM. A digest of the protocol:
as §1

The next assay concerns AS120. The description is as above. To be noted: P. falciparum in erythrocytes, SYBR Green DNA, 72 h; series mostly up to 28.7 µM. The gist of the method: as §1
The test system of the next assay is ATS189. Described as above. To be noted: P. falciparum in erythrocytes, SYBR Green DNA, 72 h; series mostly up to 28.7 µM. A digest of the protocol:
as §1

In the next assay the test system is ATS95. The assay is described as above. To be noted: P. falciparum in erythrocytes, SYBR Green DNA, 72 h; series mostly up to 28.7 µM. The gist of the method:
as §1

In a further assay the test system is C2A. The description is as above. To be noted: P. falciparum in erythrocytes, SYBR Green DNA, 72 h; series mostly up to 28.7 µM. A digest of the protocol: as §1
A further assay has as its system CP185. The assay is described as above. To be noted: P. falciparum in erythrocytes, SYBR Green DNA, 72 h; series mostly up to 28.7 µM. The gist of the method:
as §1

A further assay relates to CP191. The description is as above. To be noted: P. falciparum in erythrocytes, SYBR Green DNA, 72 h; series mostly up to 28.7 µM. The gist of the method: as §1
The next assay deals with CP192. The assay is described as above. To be noted: P. falciparum in erythrocytes, SYBR Green DNA, 72 h; series mostly up to 28.7 µM. The gist of the method: as §1
A further assay relates to CP194. The assay is described as above. To be noted: P. falciparum in erythrocytes, SYBR Green DNA, 72 h; series mostly up to 28.7 µM. A digest of the protocol: as §1
Another assay relates to CP201. Described as above. To be noted: P. falciparum in erythrocytes, SYBR Green DNA, 72 h; series mostly up to 28.7 µM. A digest of the protocol:
as §1

The test system of a further assay is CP203. Described as above. To be noted: P. falciparum in erythrocytes, SYBR Green DNA, 72 h; series mostly up to 28.7 µM. A digest of the protocol:
as §1

For another assay, the system named is CP211. Described as above. To be noted: P. falciparum in erythrocytes, SYBR Green DNA, 72 h; series mostly up to 28.7 µM. A digest of the protocol:
as §1

The test system of a further assay is CP215. Described as above. To be noted: P. falciparum in erythrocytes, SYBR Green DNA, 72 h; series mostly up to 28.7 µM. A digest of the protocol:
as §1

The next assay has as its system CP217. The description is as above. To be noted: P. falciparum in erythrocytes, SYBR Green DNA, 72 h; series mostly up to 28.7 µM. The gist of the method:
as §1

Another assay concerns CP237. The description is as above. To be noted: P. falciparum in erythrocytes, SYBR Green DNA, 72 h; series mostly up to 28.7 µM. A digest of the protocol:
as §1

Assay [2] can be described thus: Dual reporter qHTS for antagonist of Pregnane X Receptor (hPXR) against the NCATS DSHEA and TCM libraries: Fluorescence Readout (AID 1920061). Also: 0% is about no effect. To be noted: PXR dual reporter cells, antagonist mode; series mostly up to 40 µM. A digest of the protocol: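 Antagonist mode: rifampicin 2 uM final co-added with compounds to hPXR-LucHepG2 cells for 24 h at 37C. Viability by CellTiter-Fluor, Ex/Em 405/540 nm, 1 h; reporter by ONE-Glo luminescence.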
For orientation: In qHTS, concentration-response curves come from the screen itself.

Assay [3] is described as follows: qHTS drug screen for cell cycle checkpoint inhibitors in PARPi-resistant BRCA-mutant ovarian cancer cell lines. (AID 1963452; calls by dose curve; also: potency is read from the fitted curve at half-maximal effect). To be noted: PEO1/OlaR viability, CellTiter-Glo luminescence, 96 h; for Z-AUC: stronger effect = lower value. The gist of the method: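 PEO1, PEO4 and PEO1/OlaR ovarian cancer cells, 600 per well, exposed 96 h at 37C to a dilution series. Viability read by CellTiter-Glo luminescence, normalized to DMSO and empty wells; activity summarized as Z-AUC.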

[4] abbreviates: measured here: PEO1 parental Z-AUC.

The source of these data is PubChem BioAssay (NCATS).

Inconclusive results are not listed. Calls of active or inactive are those of the source. Unless noted, calls follow the shape of the dose curve; as a rule, active = well fitted curve in the direction sought with a large enough effect; inconclusive = small, poorly fitted or top-dose-only effect, or another doubt; inactive = no such curve, though single readings can be large; an effect the other way counts as inactive or inconclusive.

Consider `COc1cc(C(=S)N2CCOCC2)cc(OC)c1OC`, for which the activity, negative = inhibition in assay [1] (parasite line A) is 7.95% (inactive); in assay [1] (parasite line B), 9.84% (inactive). For the same compound, the Potency entry with 3D7, with 7G8, with AA1029, in the assay on AS120, in the assay on ATS189 and in the assay with ATS95 was “inactive” throughout. Besides, the Potency entry in the assay with C2A, in the assay on CP185, in the assay with CP191, in the assay with CP192, in the assay with CP194 and in the assay on CP201 was “inactive” each time. The Potency entry with CP203, in the assay with CP211, with CP215, with CP217 and with CP237 was “inactive” in each case.

As for `Cc1ncc(CSSCc2cnc(C)c(O)c2CO)c(CO)c1O`, the activity, negative = inhibition was 0.466% (inactive) in assay [1] (parasite line A) and -3.16% (inactive) in [1] (parasite line B). The Potency entry with 3D7, in the assay with 7G8, in the assay on AA1029, in the assay on AS120, in the assay on ATS189 and in the assay with ATS95 was “inactive” in each case. Further, the Potency entry in the assay with C2A, in the assay on CP185, with CP191, in the assay on CP192, in the assay on CP194 and in the assay on CP201 was “inactive” each time. Also, the Potency result in the assay on CP203, with CP211, with CP215, with CP217 and in the assay with CP237 was “inactive” each time.

On to `Nc1ccc(C(=O)O)cc1`, for which, in [2], the outcome was inactive. Also, the activity, negative = inhibition in assay [1] (parasite line A) was -7.02% (inactive); in [1] (parasite line B), 4.76% (inactive). Besides, the Potency result in the assay on 3D7, with 7G8, in the assay with AA1029, in the assay with AS120, in the assay on ATS189 and in the assay on ATS95 was “inactive” each time. Moreover, the Potency result in the assay on C2A, with CP185, with CP191, in the assay on CP192, in the assay on CP194 and in the assay with CP201 was “inactive” in each case. The Potency result with CP211, in the assay with CP215, with CP217 and with CP237 was “inactive” in each case.

For the compound `COc1cc2c(cc1O)CC[C@@H]1[C@@H]2CC[C@]2(C)[C@@H](O)CC[C@@H]12`, the Z-AUC in [3] is 0.212 (inactive); in assay [3] (setting [4]), -0.545; in [3] (measured here: PEO4 Z-AUC), -0.454.

With `CC(=O)OCC(=O)[C@@]1(O)CC[C@H]2[C@@H]3CCC4=CC(=O)C=C[C@]4(C)[C@H]3[C@@H](O)C[C@@]21C`, the Z-AUC was -0.27 (inactive) in assay [3], 1.1 in assay [3] (setting [4]) and 0.219 in assay [3] (measured here: PEO4 Z-AUC).

As for `CC(=O)O[C@]1(C(C)=O)CC[C@H]2[C@@H]3C[C@H](C)C4=CC(=O)CC[C@]4(C)[C@H]3CC[C@@]21C`, the Z-AUC in [3] was -1.26 (inactive); in assay [3] (setting [4]) it was -0.257; in [3] (measured here: PEO4 Z-AUC) it was 0.0735.

`COc1cccc2c1C(=O)c1c(O)c3c(c(O)c1C2=O)C[C@@](O)(C(C)=O)C[C@@H]3O[C@H]1C[C@H](N)[C@H](O)[C@H](C)O1`: the Potency is 0.174 µM (active) in [3]; 3.55 µM (active) in assay [1] (parasite line A); 7.08 µM (active) in [1] (parasite line B); 2 µM (active) in the assay on 3D7; 1.26 µM (active) with 7G8; 4.47 µM (active) in the assay with AA1029. The Potency in the assay with AS120 was 3.98 µM (active); with ATS189 it was 8.91 µM (active); in the assay on ATS95, 4.47 µM (active); in the assay with C2A, 3.16 µM (active); in the assay on CP185, 4.47 µM (active); in the assay on CP191, 3.16 µM (active). Moreover, the Potency with CP192 was 6.01 µM (active); in the assay with CP194 it was 7.57 µM (active); with CP201, 9.53 µM (active); in the assay with CP203, 8.49 µM (active); with CP211, 3.79 µM (active); in the assay on CP215, 7.57 µM (active). The Potency in the assay on CP217 and in the assay with CP237 was 1 µM (active) in each case. For the same compound, the Z-AUC is -2.1 in [3] (setting [4]) and -2.06 in [3] (measured here: PEO4 Z-AUC).

Consider `C=CCc1ccc(O)c(OC)c1`, for which the outcome in assay [2] was inactive. In addition, the activity, negative = inhibition in [1] (parasite line A) was 9.84% (inactive); in assay [1] (parasite line B), 1.91% (inactive). Moreover, the Potency result in the assay on 3D7, with 7G8, with AA1029, with AS120, in the assay with ATS189 and in the assay with ATS95 was “inactive” each time. The Potency result in the assay with C2A, in the assay with CP185, in the assay with CP191, with CP192, with CP194 and in the assay with CP201 was “inactive” in each case. Further, the Potency entry in the assay on CP203, with CP211, in the assay on CP215, in the assay with CP217 and in the assay on CP237 was “inactive” throughout.

For the compound `Nc1nc2ncc(CNc3ccc(C(=O)N[C@@H](CCC(=O)O)C(=O)O)cc3)nc2c(=O)[nH]1`, in [2], the compound was classed as inactive.
